Reference: the supplement of paper PMC7411054
Where a name gives a salt, the structure may show the parent alone.

Tests used:
Test in all cases: phenotypically active (imaging signature differs from DMSO and reproducible) at any of 0.3-9 uM (binary (1 = active, 0 = inactive)); higher = active
Conditions in all cases: treatment time: 24 h
[1] = tested on: A549-ACTB-RAB5A
Method in brief: (§1)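 Fifteen gene-edited A549, HepG2 and WPMY1 reporter lines (BFP segmentation plus GFP and RFP/FusionRed markers) were treated at 0.3, 1, 3 or 9 µM for 24 h, four wells each, then imaged live. Live-cell features per well were normalised to DMSO control wells. Deviation required ≥3 of 4 wells beyond the 95th percentile of DMSO Euclidean distances, and reproducibility required median replicate Pearson correlation above the 95th percentile of non-replicates. Phenotypic activity needed both criteria.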

[2] = tested on: A549-CANX-COX4
Method in brief: as §1

[3] = tested on: A549-GM130-SQSTM1
Method in brief: as §1

[4] = tested on: A549-TP53BP1-CLTA
Method in brief: as §1

[5] = tested on: A549-TUBA1B-RELA
Method in brief: as §1

[6] = tested on: HepG2-ACTB-RAB5A
Method in brief: as §1

[7] = tested on: HepG2-CANX-COX4
Method in brief: as §1

[8] = tested on: HepG2-GM130-SQSTM1
Method in brief: as §1

[9] = tested on: HepG2-TP53BP1-CLTA
Method in brief: as §1

[10] = tested on: HepG2-TUBA1B-RELA
Method in brief: as §1

[11] = tested on: WPMY1-ACTB-RAB5A
Method in brief: as §1

[12] = tested on: WPMY1-CANX-COX4
Method in brief: as §1

[13] = tested on: WPMY1-GM130-SQSTM1
Method in brief: as §1

[14] = tested on: WPMY1-TP53BP1-CLTA
Method in brief: as §1

[15] = tested on: WPMY1-TUBA1B-RELA
Method in brief: as §1

Measured: phenotypically active

O=C(CCc1ccc(O)cc1)c1c(O)cc(O)cc1O[C@@H]1O[C@H](CO)[C@@H](O)[C@H](O)[C@H]1O [Phloridzin]
inactive: [1] 0 | [2] 0 | [3] 0 | [4] 0 | [5] 0 | [6] 0 | [7] 0 | [8] 0 | [9] 0 | [10] 0 | [11] 0 | [12] 0 | [13] 0 | [14] 0 | [15] 0

CC(=O)c1ccc(S(=O)(=O)NC(=O)NC2CCCCC2)cc1 [acetohexamide]
inactive: [1] 0 | [2] 0 | [3] 0 | [4] 0 | [5] 0 | [6] 0 | [7] 0 | [8] 0 | [9] 0 | [10] 0 | [11] 0 | [12] 0 | [13] 0 | [14] 0 | [15] 0

Cn1cnc([N+](=O)[O-])c1Sc1ncnc2nc[nH]c12 [azathioprine]
inactive: [1] 0 | [2] 0 | [3] 0 | [4] 0 | [5] 0 | [6] 0 | [7] 0 | [8] 0 | [9] 0 | [10] 0 | [11] 0 | [12] 0 | [13] 0 | [14] 0 | [15] 0

C[C@H](NC(=O)CCc1nc2ccccc2c(=O)[nH]1)c1ccccc1
inactive: [1] 0 | [2] 0 | [3] 0 | [4] 0 | [5] 0 | [6] 0 | [7] 0 | [8] 0 | [9] 0 | [10] 0 | [11] 0 | [12] 0 | [13] 0 | [14] 0 | [15] 0

COC(=O)c1ccc(N2CCN(C)CC2)c(NC(=O)c2cccc(OC)c2)c1
inactive: [1] 0 | [2] 0 | [3] 0 | [4] 0 | [5] 0 | [6] 0 | [7] 0 | [8] 0 | [9] 0 | [10] 0 | [11] 0 | [12] 0 | [13] 0 | [14] 0 | [15] 0

COc1ccc([C@@H]2Sc3ccccc3N(CCN(C)C)C(=O)[C@@H]2OC(C)=O)cc1 [diltiazem]
inactive: [1] 0 | [2] 0 | [3] 0 | [4] 0 | [5] 0 | [6] 0 | [7] 0 | [8] 0 | [9] 0 | [10] 0 | [11] 0 | [12] 0 | [13] 0 | [14] 0 | [15] 0

O=C(O)CCCc1ccccc1 [Sodium 4-Phenylbutyrate]
inactive: [1] 0 | [2] 0 | [3] 0 | [4] 0 | [5] 0 | [6] 0 | [7] 0 | [8] 0 | [9] 0 | [10] 0 | [11] 0 | [12] 0 | [13] 0 | [14] 0 | [15] 0

NC(=O)OCC(COC(N)=O)c1ccccc1 [felbamate]
inactive: [1] 0 | [2] 0 | [3] 0 | [4] 0 | [5] 0 | [6] 0 | [7] 0 | [8] 0 | [9] 0 | [10] 0 | [11] 0 | [12] 0 | [13] 0 | [14] 0 | [15] 0

CCc1ccc(CCOc2ccc(CC3SC(=O)NC3=O)cc2)nc1 (stereo not given) [Pioglitazone hydrochloride]
inactive: [1] 0 | [2] 0 | [3] 0 | [4] 0 | [5] 0 | [6] 0 | [7] 0 | [8] 0 | [9] 0 | [10] 0 | [11] 0 | [12] 0 | [13] 0 | [14] 0 | [15] 0

CN(CCOc1ccc(C[C@H](Nc2ccccc2C(=O)c2ccccc2)C(=O)O)cc1)c1ccccn1 [GW 1929 hydrochloride]
inactive: [1] 0 | [2] 0 | [3] 0 | [4] 0 | [5] 0 | [6] 0 | [7] 0 | [8] 0 | [9] 0 | [10] 0 | [11] 0 | [12] 0 | [13] 0 | [14] 0 | [15] 0

O=C(NC(CO)C(O)c1ccc([N+](=O)[O-])cc1)C(Cl)Cl (stereo not given) [Chloramphenicol]
inactive: [1] 0 | [2] 0 | [3] 0 | [4] 0 | [5] 0 | [6] 0 | [7] 0 | [8] 0 | [9] 0 | [10] 0 | [11] 0 | [12] 0 | [13] 0 | [14] 0 | [15] 0

O=C1N(c2ccccc2)c2ccccc2C1(Cc1ccncc1)Cc1ccncc1 [linopirdine]
inactive: [1] 0 | [2] 0 | [3] 0 | [4] 0 | [5] 0 | [6] 0 | [7] 0 | [8] 0 | [9] 0 | [10] 0 | [11] 0 | [12] 0 | [13] 0 | [14] 0 | [15] 0

CC(c1cc2ccccc2s1)N(O)C(N)=O (stereo not given) [zileuton]
inactive: [1] 0 | [2] 0 | [3] 0 | [4] 0 | [5] 0 | [6] 0 | [7] 0 | [8] 0 | [9] 0 | [10] 0 | [11] 0 | [12] 0 | [13] 0 | [14] 0 | [15] 0

CCCCc1nc(Cl)c(CO)n1Cc1ccc(-c2ccccc2-c2nnn[nH]2)cc1 [losartan]
inactive: [1] 0 | [2] 0 | [3] 0 | [4] 0 | [5] 0 | [6] 0 | [7] 0 | [8] 0 | [9] 0 | [10] 0 | [11] 0 | [12] 0 | [13] 0 | [14] 0 | [15] 0

CC(=O)N[C@@H]1[C@@H](O[C@H](C)C(=O)O)[C@H](O)[C@@H](CO)O[C@@H]1O [Muramic acid, N-acetyl]
inactive: [1] 0 | [2] 0 | [3] 0 | [4] 0 | [5] 0 | [6] 0 | [7] 0 | [8] 0 | [9] 0 | [10] 0 | [11] 0 | [12] 0 | [13] 0 | [14] 0 | [15] 0
